# The full list was thinned out, with hits kept by preference.
# IDE exosite FP – insulin-degrading enzyme (human) exo-site inhibition. P14735. purified IDE, FL-6b probe fluorescence polarization; active compounds read low. z-score at 20 µM. hit rate 6.3% among 17,000;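 active means z-score of -3 or lower, meaning strong loss of probe binding signal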;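 further: His-tagged human IDE residues 42-1019 made in E. coli with 30 nM FL-6b probe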
# Target sequence (P14735 42-1019 limits assumed): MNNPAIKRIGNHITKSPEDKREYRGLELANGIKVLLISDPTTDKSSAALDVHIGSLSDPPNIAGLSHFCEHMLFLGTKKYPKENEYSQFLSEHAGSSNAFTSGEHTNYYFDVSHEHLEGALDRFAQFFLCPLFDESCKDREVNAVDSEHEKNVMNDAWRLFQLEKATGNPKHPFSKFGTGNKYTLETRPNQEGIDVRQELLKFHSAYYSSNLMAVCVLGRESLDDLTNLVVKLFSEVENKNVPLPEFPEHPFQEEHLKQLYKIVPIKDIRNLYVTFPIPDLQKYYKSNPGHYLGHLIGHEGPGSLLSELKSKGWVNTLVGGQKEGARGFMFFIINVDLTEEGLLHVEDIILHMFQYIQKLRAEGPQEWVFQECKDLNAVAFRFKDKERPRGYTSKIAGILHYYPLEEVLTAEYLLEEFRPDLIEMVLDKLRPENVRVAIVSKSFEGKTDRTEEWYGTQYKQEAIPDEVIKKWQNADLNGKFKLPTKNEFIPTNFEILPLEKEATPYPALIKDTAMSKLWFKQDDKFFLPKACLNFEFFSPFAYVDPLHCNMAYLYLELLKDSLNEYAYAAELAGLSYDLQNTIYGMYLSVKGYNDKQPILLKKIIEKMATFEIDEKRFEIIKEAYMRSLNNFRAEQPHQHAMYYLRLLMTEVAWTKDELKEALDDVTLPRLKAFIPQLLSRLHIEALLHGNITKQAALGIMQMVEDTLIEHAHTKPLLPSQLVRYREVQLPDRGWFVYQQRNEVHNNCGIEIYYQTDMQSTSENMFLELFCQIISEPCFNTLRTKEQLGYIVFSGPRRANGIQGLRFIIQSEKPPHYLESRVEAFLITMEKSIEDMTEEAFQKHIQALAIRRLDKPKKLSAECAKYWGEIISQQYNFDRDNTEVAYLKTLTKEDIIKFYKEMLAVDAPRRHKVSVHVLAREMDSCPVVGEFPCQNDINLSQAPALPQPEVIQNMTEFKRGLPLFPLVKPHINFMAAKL
# Active calls of the source: *; ! = not confirmed by another sample.
SMILES,IDE exosite FP
COCC(=O)NC[C@H]1N[C@H](CO)[C@@H]1c1ccc(-c2ccccc2F)cc1,-3.1*
COc1cccc(C#Cc2ccc([C@H]3[C@@H](CO)N4C(=O)CN(C(=O)Cc5ccccc5)C[C@@H]34)cc2)c1,1.4
COc1cccc(C#Cc2ccc([C@H]3[C@H]4CN(C(=O)c5ccccc5)CC(=O)N4[C@H]3CO)cc2)c1,-0.5
CN1CCCCN2[C@H](CO)[C@@H](c3ccc(-c4ccccc4)cc3)[C@@H]2C1,0.92
COc1ccccc1-c1ccccc1[C@@H]1[C@@H](C#N)N(C(=O)C2CC2)[C@H]1CO,2.6
O=C(c1ccc2c(c1)OCO2)N1CC(=O)N2[C@H](CO)[C@H](c3ccc(-c4ccccc4)cc3)[C@@H]2C1,3.1
CN(C)C(=O)c1cccc(-c2ccccc2[C@H]2[C@@H](CO)N(C(=O)C3CCCCC3)[C@H]2C#N)c1,1.1
COc1ccc(S(=O)(=O)N2CC[C@H]3[C@H](CO)Nc4ccc(Br)cc4[C@H]32)cc1,-0.3
C[C@H](O)C#Cc1ccc([C@H]2[C@H]3CN(C(=O)Nc4ccccc4)CCCCN3[C@H]2CO)cc1,-1
CN1C(=O)c2cc(NC(=O)Cc3cccs3)ccc2OC[C@H]2O[C@@H](CC(=O)NCCCN3CCOCC3)CC[C@@H]21,-0.5
COc1cccc(-c2ccc([C@H]3[C@@H](CO)N(C(=O)Cc4ccncc4)[C@H]3C#N)cc2)c1,-4.8*
O=C(NCC1CC1)[C@H]1[C@H](CO)[C@H]2Cn3c(ccc(-c4cccnc4)c3=O)[C@H]2N1Cc1cocn1,-0.58
CC(=O)N1[C@@H](CO)[C@@H](c2ccccc2)[C@@H]1CN(CC1CCC1)C(=O)CN(C)C,-0.5
Cn1cnc(S(=O)(=O)N2CCCCN3[C@@H](CO)[C@@H](c4ccc(-c5ccccc5)cc4)[C@@H]3C2)c1,-5.6*
CCC(=O)N1CCCCN2[C@@H](CO)[C@H](c3ccc(C#Cc4ccccc4F)cc3)[C@@H]2C1,-3.9*
CN1C(=O)c2cc(NC(=O)c3cccc(F)c3)ccc2OC[C@H]2O[C@H](CC(=O)NCC3CCCCC3)CC[C@H]21,-3.2*!
CCC(=O)N1CC(=O)N2[C@@H](CO)[C@H](c3ccc(C#CC(C)C)cc3)[C@@H]2C1,2.9
Cc1ccccc1-c1ccc([C@@H]2[C@@H](CO)N3CCCCN(C(=O)c4cccnc4)C[C@H]23)cc1,-2.2
O=C(c1ccncc1)N1CC(=O)N2[C@@H](CO)[C@@H](c3ccc(-c4ccccc4)cc3)[C@@H]2C1,3.3
O=C(Cc1ccccn1)N1CC2(C1)[C@@H](c1ccccc1)[C@H](CO)N2C(=O)c1ccncc1,-3.6*
CN1C(=O)c2cc(NC(=O)Nc3ccccc3Cl)ccc2OC[C@H]2O[C@H](CC(=O)O)CC[C@H]21,-0.35
CCC(=O)N1[C@H](CO)[C@H](c2ccc(-c3ccncc3)cc2)[C@@H]1CN(C)C(C)=O,0.19
CCC(=O)N1[C@H](CO)[C@H](c2ccc(C3=CCCC3)cc2)[C@@H]1CNC1CCCCC1,0.0078
OC[C@@H]1[C@@H](c2ccc(-c3ccc(F)cc3)cc2)[C@@H]2CN(Cc3cccnc3)CCCCN12,1.2
Cc1ccccc1S(=O)(=O)N1CCCCN2[C@H](CO)[C@@H](c3ccc(-c4cccc(F)c4)cc3)[C@H]2C1,4.1
SMILES,IDE exosite FP
CC(C)(O)C#Cc1ccc([C@H]2[C@@H](CO)N3CCCCN(C(=O)c4cccnc4)C[C@H]23)cc1,2
C[C@@H]1CCCCO[C@H](CN(C)C(=O)CCC(F)(F)F)[C@@H](C)CN([C@@H](C)CO)C(=O)c2cc(NC(=O)C3CCCCC3)ccc2O1,0.52
N#C[C@@H]1[C@H](c2ccc(C#Cc3ccccc3F)cc2)[C@@H](CO)N1C(=O)C1CCC1,-4.8*
CC(=O)N1CC(=O)N2[C@@H](CO)[C@H](c3ccc(-c4ccc(C)cc4)cc3)[C@@H]2C1,-1.5
O=C(Nc1ccccc1F)N1CC(=O)N2[C@H](CO)[C@@H](c3ccc(C#CC4CCCC4)cc3)[C@@H]2C1,5.1
O=C(CN1CCOCC1)N1CC(=O)N2[C@H](CO)[C@@H](c3ccc(-c4cccc(F)c4)cc3)[C@@H]2C1,-1.9
CN(C)C(=O)c1cccc(-c2ccc([C@H]3[C@@H](CO)N4CCCCN(CC5CCOCC5)C[C@@H]34)cc2)c1,-0.15
COc1ccc(-c2ccccc2[C@@H]2[C@@H](C#N)N(C(=O)C3CC3)[C@H]2CO)cc1,2.1
CN(C)CC#Cc1ccc([C@H]2[C@H]3CN(C(=O)C4CCC4)CCCCN3[C@H]2CO)cc1,2.3
Cc1cccc(-c2ccc([C@@H]3[C@@H](CO)N4CCCCN(S(=O)(=O)c5ccccc5F)C[C@H]34)cc2)c1,0.5
O=C1CN(S(=O)(=O)Cc2ccccc2)C[C@H]2[C@@H](c3ccc(C#Cc4ccc(F)cc4)cc3)[C@@H](CO)N12,-1.4
O=C(C1CC1)N1CC(=O)N2[C@H](C1)[C@H](c1ccc(C#Cc3cccc(F)c3)cc1)[C@@H]2CO,-6.1*
COc1cccc(C(=O)Nc2ccc3c(c2)OC[C@@H](C)N(CCc2ccccc2)C[C@@H](C)[C@H](OC)CN(C)C3=O)c1,-0.014
O=C(Cc1ccncc1)N1C[C@@H]2N[C@H](C1)C2c1ccc(-c2ccccc2)cc1 (some centres not stated),-3.1*
CCC(=O)N1CC(=O)N2[C@H](C1)[C@H](c1ccc(C#Cc3cccnc3)cc1)[C@@H]2CO,-3*
CCS(=O)(=O)N1[C@H](C#N)[C@@H](c2ccc(C#CC(C)C)cc2)[C@H]1CO,0.077
Cc1ccccc1-c1ccc(C2[C@H]3CNC[C@@H]2N3S(=O)(=O)c2cn(C)cn2)cc1 (some centres not stated),-4.9*
COc1cccc(-c2ccc([C@@H]3[C@H](CO)N4C(=O)CN(C(=O)C5CCC5)C[C@@H]34)cc2)c1,-10*
C/C=C/c1ccc(C2[C@H]3CNC[C@@H]2N3Cc2ccccc2C(F)(F)F)cc1 (some centres not stated),0.72
CNC[C@H]1OCCCC[C@@H](C)Oc2ccc(N)cc2C(=O)N([C@@H](C)CO)C[C@H]1C,1.8
OC[C@H]1[C@@H](c2ccc(-c3ccccc3F)cc2)[C@H]2CN(Cc3cccnc3)CCCCN21,2.5
COCC(=O)N1CCCCN2[C@H](CO)[C@H](c3ccc(-c4cccc(C)c4)cc3)[C@@H]2C1,1.6
CC(C)C#Cc1ccc([C@@H]2[C@H](CO)N3C(=O)CN(C(=O)Cc4cccnc4)C[C@@H]23)cc1,4.9
O=C(C[C@H]1CC[C@@H](NC(=O)c2ccc3c(c2)OCO3)[C@H](CO)O1)NCc1ccc(Oc2ccccc2)cc1,0.45
CN(C)CC#Cc1ccc([C@H]2[C@@H](CO)N3CCCCN(C(=O)C4CCC4)C[C@H]23)cc1,0.063
SMILES,IDE exosite FP
N#C[C@H]1[C@H](c2ccccc2C2=CCCC2)[C@@H](CO)N1C(=O)CN1CCOCC1,0.54
O=C(CN1CCOCC1)N1CC(=O)N2[C@H](CO)[C@@H](c3ccc(-c4ccccc4)cc3)[C@H]2C1,3.1
Cn1cnc(S(=O)(=O)N[C@@H]2CC[C@H](CC(=O)NCC3CCCCC3)O[C@H]2CO)c1,-1.1
CN(C)C(=O)C[C@H]1CC[C@@H]2[C@H](COC[C@H](O)CN2S(=O)(=O)c2ccccc2Cl)O1,0.51
COCC(=O)N(C[C@@H]1[C@@H](c2ccccc2)[C@H](CO)N1C(=O)NC(C)C)C(C)C,-1.5
COc1ccccc1-c1ccccc1[C@@H]1[C@@H](CO)N(C(=O)C2CCOCC2)[C@H]1C#N,-0.76
N#C[C@@H]1N[C@@H](CO)[C@H]1c1ccc(-c2ccccc2F)cc1,2.1
CC[C@H]1C/C=C\CCNC(=O)CCC(=O)N1,-0.52
COc1ccc(S(=O)(=O)Nc2cccc3c2O[C@H](CN(C)CC2CCCCC2)[C@H](C)CN([C@H](C)CO)C3=O)cc1,-0.92

# From PubChem
